This is part of a sample that, as a whole, favours compounds with a hit. Of some 83,000 tested, about 20% had one in any assay.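 For each line, cells grew in 96-well plates with the test compound present at a single concentration for 48 hours.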 The source made the active and inactive calls. The calls were made as follows: active = growth percent below 10; inactive = the rest.
system: SF-539 CNS; experiment: NCI-60 one-dose screen, 48 h (100 = growth as untreated, 0 = no growth, -100 = all killed); settings: 10 µM unless noted

SMILES | growth
CC(=O)O[C@H]1C(=O)[C@@]2(C)C([C@H](OC(=O)c3ccccc3)[C@]3(O)C[C@H](OC(=O)[C@H](O)[C@@H](NC(=O)c4ccccc4)c4ccccc4)C(C)=C1C3(C)C)[C@]1(OC(C)=O)CO[C@@H]1C[C@@H]2O (some centres not stated) | 13.1% (inactive)
CCCCCCCC/C=C/CCCCCCCC1=NC(C)(C)CN1CC(C)O (configuration not stated) | 29.2% (inactive)
COc1cc(C2NC(c3ccc(Cl)cc3)C(C)C(=NC(=O)c3cnccn3)C2C)cc(OC)c1OC (configuration not stated) | 89.8% (inactive)
C[C@@H]1CC[C@H]2[C@@H](C)C(O)O[C@@H]3O[C@]4(C)CC[C@@H]1[C@]32OO4 (some centres not stated) | 33.6% (inactive)
C/C(=C\CCc1ccsc1)CC/C=C(\C)CCCN1CCN(CCO)CC1 | 57.8% (inactive)
CN1COc2ccc3ccccc3c2C1 | 84.9% (inactive)
COc1ccc(-c2cnnn2-c2cc(OC)c3c(c2)OCO3)cc1 | -15.2% (active)
Nc1c2ccccc2nc2ccccc12 (tested in a mixture with another compound) | 27.5% (inactive)
CCOC(=O)C1=C(C)N2C(=NC3=C(CCC/C3=C\c3ccc(Cl)cc3)C2c2ccc(Cl)cc2)S1 (configuration not stated) | 41.3% (inactive)
C=C(C)[C@H]1CC/C(C)=C/CC[C@]2(C)O[C@H]2CC/C(C=O)=C\C1O (some centres not stated) | 106% (inactive)
CCN(CC)CCCCNc1c2ccccc2[n+](C)c2c1[nH]c1ccccc12 | -40.6% (active)
Cn1cc(-c2csc(-c3c[nH]c4ncccc34)n2)c2cc(F)cnc21 | 90.9% (inactive)
Nc1ccccc1-c1ccc([N+](=O)[O-])cc1 | 52.8% (inactive)
Cc1ccc(NC(=O)Nc2ccc(-c3cccnc3)cc2N2CCC(CO)CC2)cc1 | 1.34% (active)
NNC(=O)C1CC2c3ccccc3C1c1ccccc12 (configuration not stated) | 99% (inactive)
O=C(OC[C@H]1O[C@H](OC(=O)c2cc(O)c(O)c(OC(=O)c3cc(O)c(O)c(O)c3)c2)[C@H](OC(=O)c2cc(O)c(O)c(OC(=O)c3cc(O)c(O)c(O)c3)c2)[C@@H](OC(=O)c2cc(O)c(O)c(OC(=O)c3cc(O)c(O)c(O)c3)c2)[C@@H]1OC(=O)c1cc(O)c(O)c(OC(=O)c2cc(O)c(O)c(O)c2)c1)c1cc(O)c(O)c(OC(=O)c2cc(O)c(O)c(O)c2)c1 | 29.3% (inactive)
NS(=O)(=O)c1ccc(NC2=C(Cl)C(=O)c3ccccc3C2=O)cc1 | 89.6% (inactive)
CCOC(=O)C1=C(COCCN)NC(C)=C(C(=O)OC)C1c1ccccc1Cl (configuration not stated) | 92.9% (inactive)

SMILES | growth
Cc1cc2c(C#N)n3c(c2cc1C)C(=O)C(c1ccccc1)Oc1ccccc1-3 (configuration not stated) | 74% (inactive)
CN(C)c1nc(N)nc(Cn2c(-c3nonc3N)nc3ccccc32)n1 | 86.5% (inactive)
CCOC(=O)/C(=C/c1ccccc1)C(=O)c1ccccc1 | 84.4% (inactive)
Cn1cnc([N+](=O)[O-])c1S(=O)(=O)Oc1ccc(Cl)cc1 | 81.4% (inactive)
O=C(/C=C/c1ccccc1Cl)c1ccc(O)cc1 | 94.1% (inactive)
O=C(Cc1ccccn1)C(F)(F)C(F)(F)C(F)(F)F | 104% (inactive)
Cn1c(=O)c2nc(SCc3ccccc3)n(C)c2n(C)c1=O | 101% (inactive)
COc1ccc2c(c1)nc(N)c1c3ccccc3cn21 | 94.3% (inactive)
O=C(/C(=C/c1cccc([N+](=O)[O-])c1)c1ccccc1)c1ccccc1 | 81.6% (inactive)
CCCCCCCC/C=C\CCCCCCCCOc1ccccc1CC(=O)NCC[N+]1(C)CCCC1 | 99% (inactive)
O=C(C(=O)N1CCCCC1)c1ccc(OC2OC(CO)C(O)C(O)C2O)cc1 (configuration not stated) | 100% (inactive)
O=NC1CC=CCC1c1ccccc1 (configuration not stated) | 98.5% (inactive)
CCC(C)(C)C(=O)O[C@H]1C[C@@H](C)C=C2C=C[C@H](C)[C@H](CC[C@@H]3C[C@@H](O)CC(=O)O3)[C@H]21 | 90.7% (inactive)
COc1ccc2[nH]cc(/C=C3/C(=O)Nc4ccc(F)cc43)c2c1 | 99.4% (inactive)
C[C@]12CC[C@@H]3c4ccc(O)cc4CC[C@H]3[C@@H]1CC[C@@H]2NS(=O)(=O)c1cccc(Br)c1 | 85.6% (inactive)
NC(=O)NN=C(C1CC1)C1CC1 | 90.2% (inactive)
CCC1=C(c2ccc(OC)cc2)C(C)(C)Oc2c1ccc(O)c2CN1CCCC1 | 69.3% (inactive)
CN(C)c1ccc(/C=C\c2ccnc3ccccc23)cc1 | 78.3% (inactive)

system: UACC-257 melanoma; experiment: as above; settings: 10 µM unless noted

SMILES | growth
CC(=O)O[C@H]1C(=O)[C@@]2(C)C([C@H](OC(=O)c3ccccc3)[C@]3(O)C[C@H](OC(=O)[C@H](O)[C@@H](NC(=O)c4ccccc4)c4ccccc4)C(C)=C1C3(C)C)[C@]1(OC(C)=O)CO[C@@H]1C[C@@H]2O (some centres not stated) | 45% (inactive)
CCCCCCCC/C=C/CCCCCCCC1=NC(C)(C)CN1CC(C)O (configuration not stated) | 87.2% (inactive)
COc1cc(C2NC(c3ccc(Cl)cc3)C(C)C(=NC(=O)c3cnccn3)C2C)cc(OC)c1OC (configuration not stated) | 120% (inactive)
C[C@@H]1CC[C@H]2[C@@H](C)C(O)O[C@@H]3O[C@]4(C)CC[C@@H]1[C@]32OO4 (some centres not stated) | 38.3% (inactive)
C/C(=C\CCc1ccsc1)CC/C=C(\C)CCCN1CCN(CCO)CC1 | 11.4% (inactive)
CN1COc2ccc3ccccc3c2C1 | 107% (inactive)
COc1ccc(-c2cnnn2-c2cc(OC)c3c(c2)OCO3)cc1 | 59.7% (inactive)
Nc1c2ccccc2nc2ccccc12 (tested in a mixture with another compound) | -11.3% (active)
CCOC(=O)C1=C(C)N2C(=NC3=C(CCC/C3=C\c3ccc(Cl)cc3)C2c2ccc(Cl)cc2)S1 (configuration not stated) | 25.7% (inactive)
C=C(C)[C@H]1CC/C(C)=C/CC[C@]2(C)O[C@H]2CC/C(C=O)=C\C1O (some centres not stated) | 154% (inactive)
CCN(CC)CCCCNc1c2ccccc2[n+](C)c2c1[nH]c1ccccc12 | -42.6% (active)
Cn1cc(-c2csc(-c3c[nH]c4ncccc34)n2)c2cc(F)cnc21 | 96.2% (inactive)
Nc1ccccc1-c1ccc([N+](=O)[O-])cc1 | 78.9% (inactive)
Cc1ccc(NC(=O)Nc2ccc(-c3cccnc3)cc2N2CCC(CO)CC2)cc1 | 24.3% (inactive)
NNC(=O)C1CC2c3ccccc3C1c1ccccc12 (configuration not stated) | 118% (inactive)
O=C(OC[C@H]1O[C@H](OC(=O)c2cc(O)c(O)c(OC(=O)c3cc(O)c(O)c(O)c3)c2)[C@H](OC(=O)c2cc(O)c(O)c(OC(=O)c3cc(O)c(O)c(O)c3)c2)[C@@H](OC(=O)c2cc(O)c(O)c(OC(=O)c3cc(O)c(O)c(O)c3)c2)[C@@H]1OC(=O)c1cc(O)c(O)c(OC(=O)c2cc(O)c(O)c(O)c2)c1)c1cc(O)c(O)c(OC(=O)c2cc(O)c(O)c(O)c2)c1 | 60.2% (inactive)
NS(=O)(=O)c1ccc(NC2=C(Cl)C(=O)c3ccccc3C2=O)cc1 | 92.5% (inactive)
CCOC(=O)C1=C(COCCN)NC(C)=C(C(=O)OC)C1c1ccccc1Cl (configuration not stated) | 59% (inactive)

SMILES | growth
Cc1cc2c(C#N)n3c(c2cc1C)C(=O)C(c1ccccc1)Oc1ccccc1-3 (configuration not stated) | 44.7% (inactive)
CN(C)c1nc(N)nc(Cn2c(-c3nonc3N)nc3ccccc32)n1 | 93.3% (inactive)
COC(=O)[C@]1(C(C)C)N[C@H](c2cn(-c3ccccc3)nc2-c2ccccc2)[C@@H]2C(=O)N(c3ccc(Cl)cc3)C(=O)[C@@H]21 | 107% (inactive)
CCOC(=O)/C(=C/c1ccccc1)C(=O)c1ccccc1 | 64.1% (inactive)
Cn1cnc([N+](=O)[O-])c1S(=O)(=O)Oc1ccc(Cl)cc1 | 57% (inactive)
O=C(/C=C/c1ccccc1Cl)c1ccc(O)cc1 | 116% (inactive)
Cn1c(=O)c2nc(SCc3ccccc3)n(C)c2n(C)c1=O | 111% (inactive)
COc1ccc2c(c1)nc(N)c1c3ccccc3cn21 | 85.9% (inactive)
O=C(/C(=C/c1cccc([N+](=O)[O-])c1)c1ccccc1)c1ccccc1 | 36.5% (inactive)
CCCCCCCC/C=C\CCCCCCCCOc1ccccc1CC(=O)NCC[N+]1(C)CCCC1 | 88.4% (inactive)
O=C(C(=O)N1CCCCC1)c1ccc(OC2OC(CO)C(O)C(O)C2O)cc1 (configuration not stated) | 106% (inactive)
O=NC1CC=CCC1c1ccccc1 (configuration not stated) | 105% (inactive)
CCC(C)(C)C(=O)O[C@H]1C[C@@H](C)C=C2C=C[C@H](C)[C@H](CC[C@@H]3C[C@@H](O)CC(=O)O3)[C@H]21 | 86.7% (inactive)
COc1ccc2[nH]cc(/C=C3/C(=O)Nc4ccc(F)cc43)c2c1 | 99.8% (inactive)
C[C@]12CC[C@@H]3c4ccc(O)cc4CC[C@H]3[C@@H]1CC[C@@H]2NS(=O)(=O)c1cccc(Br)c1 | 80.3% (inactive)
NC(=O)NN=C(C1CC1)C1CC1 | 101% (inactive)
CCC1=C(c2ccc(OC)cc2)C(C)(C)Oc2c1ccc(O)c2CN1CCCC1 | -16.1% (active)
CN(C)c1ccc(/C=C\c2ccnc3ccccc23)cc1 | 80.9% (inactive)

Source: PubChem BioAssay (NCI)
